This is a sample that favours compounds with a hit; in the whole collection about 10% have one here.
HPGD inh: HPGD (human) dehydrogenase inhibition; P15428; purified HPGD, NADH fluorescence kinetic, PGE2 substrate; AID 894; actives 4.3% (n = 150,000); Potency, µM, for inactives: at the top dose activity change, negative = inhibition, hits mostly inhibitors; also: potency is read from the fitted curve at half-maximal effect
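20 nM HPGD preincubated 15 min at room temperature with compound in 50 mM Tris-HCl pH 8, 0.01% Tween 20. Started with 1 mM NAD+ and 30 uM prostaglandin E2; NADH fluorescence (360/450 nm) read 5 times over 30-s intervals, last minus first.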
PNC assembly inh: inhibitors of perinucleolar compartment assembly; activity change (PNC), negative = inhibition, % at 10 µM; AID 2417; PC3M PTB-GFP, PNC prevalence imaging, 16 h; stronger effect = lower value; actives 3.1% (n = 140,000);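 active = readout at or below -70, meaning at least 70% loss of cells showing the perinucleolar compartment, a nuclear body marking cancer cells; inconclusive = readout between -30 and a set limit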;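 also: plate controls were DMSO wells for no effect and camptothecin positive control wells for full effect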
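PC3M cells stably expressing PTB-GFP, 750–1000 cells/well, treated 16 h at 37 °C with compound (23 nl of library stock), in duplicate. After paraformaldehyde fixation and Hoechst stain, imaged at 20x; PNC prevalence scored by image analysis.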
IMPase cell inh: membrane-permeable compound that blocks inositol monophosphatase; CHO-M1 cells, IP1 accumulation, HTRF TR-FRET ratio; inhibition (IP1 accumulation), % at 46.1 µM; 120,000 tested, under 10 active; active = well fitted curve in the direction sought with a large enough effect in the signal ratio, not every such curve was filed as active; inconclusive = small, poorly fitted or top-dose-only effect, or a change in a side signal; inactive = no such curve, though single readings can be large or run the other way; the % refers to the signal ratio;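 also: cells stimulated with carbachol in lithium chloride buffer; plate controls were DMSO basal wells for no effect and reference inhibitor wells for full effect; higher means more IMPase inhibition seen as more IP1 and lower FRET ratio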
Target sequence (P97697 whole entry, looked up): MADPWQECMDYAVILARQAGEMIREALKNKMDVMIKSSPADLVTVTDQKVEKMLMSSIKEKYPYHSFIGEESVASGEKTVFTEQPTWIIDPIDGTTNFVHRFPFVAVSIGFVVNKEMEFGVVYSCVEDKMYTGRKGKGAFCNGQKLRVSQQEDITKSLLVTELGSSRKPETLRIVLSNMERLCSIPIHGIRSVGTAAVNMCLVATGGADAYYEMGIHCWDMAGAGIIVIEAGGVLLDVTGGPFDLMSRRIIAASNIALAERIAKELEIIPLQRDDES
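Measured: the HTRF emission ratio (665/620 nm) plus the 620 nm donor channel, each fitted to the Hill equation to give AC50. Cells were CHO-M1 given compounds up to 46 uM and a 30 min carbachol stimulation at 37C.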
LMNA splice mod: changes lamin A minigene splicing in HeLa cells; AID 1487; HeLa LMNA splicing GFP/RFP minigene ratio, 48 h; actives 0.01% (n = 200,000); Potency, µM (titrated, usually from 46.1 µM), inactives show top-dose ratio change, negative = inhibition, most hits filed as inhibitors; active = well fitted inhibition curve with a large enough effect in the signal ratio, with a control signal flat, not every such curve was filed as active; inconclusive = small, poorly fitted or top-dose-only effect, or effect the other way, or a change in a side signal; the % refers to the signal ratio; also: potency is read from the fitted curve at half-maximal effect
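Read-out is the ratio of GFP to DsRed2 object intensity, acquired by 488 nm laser-scanning cytometry on HeLa lamin A-EGFP minigene reporter cells. Compound incubation 48 hrs at 37 °C in Opti-MEM with 2% FBS; DMSO 0.5% final.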
ALDH1A1 inh: blocks purified human ALDH1A1 activity; AID 1030; Purified ALDH1A1, NADH fluorescence, propionaldehyde substrate; P00352; actives 7.3% (n = 220,000); Potency, µM (titrated, usually from 75.3 µM), without a hit: at the top dose activity, negative = inhibition, actives largely listed as inhibitors;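 also: potency is read from the fitted curve at half-maximal effect; plate controls were no enzyme wells and a reference inhibitor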
Target sequence (P00352 whole entry, looked up): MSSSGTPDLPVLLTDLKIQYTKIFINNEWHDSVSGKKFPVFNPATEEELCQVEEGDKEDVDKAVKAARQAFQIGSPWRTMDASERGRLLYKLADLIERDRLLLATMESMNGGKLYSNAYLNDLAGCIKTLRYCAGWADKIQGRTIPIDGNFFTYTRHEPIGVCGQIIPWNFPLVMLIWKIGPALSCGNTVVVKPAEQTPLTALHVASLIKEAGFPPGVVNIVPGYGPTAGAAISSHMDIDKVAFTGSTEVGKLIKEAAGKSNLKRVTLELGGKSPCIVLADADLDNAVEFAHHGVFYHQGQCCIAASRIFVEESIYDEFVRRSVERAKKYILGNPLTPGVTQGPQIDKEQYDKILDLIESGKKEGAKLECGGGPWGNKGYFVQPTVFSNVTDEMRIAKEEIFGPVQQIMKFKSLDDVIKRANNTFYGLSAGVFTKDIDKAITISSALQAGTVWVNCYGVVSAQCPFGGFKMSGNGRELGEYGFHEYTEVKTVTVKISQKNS
KinaseGlo FLuc: blocks Kinase-Glo luciferase, a counter-screen artifact | Q27757 | Kinase-Glo luciferase, ATP luminescence, 8 min | Potency, µM (series often up to 38.3 µM), for inactives: top-dose activity change, negative = inhibition, hits mostly inhibitors | actives 0.28% (n = 200,000) | AID 1379; active = well fitted inhibition curve with a large enough effect; inconclusive = small, poorly fitted or top-dose-only effect; also: potency is read from the fitted curve at half-maximal effect; nearly all actives have a fitted effect of over 60% in size
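Compound is pinned into ATP-containing buffer (10 uM ATP, imidazole pH 7.2, 7 mM MgCl2). Kinase-Glo luciferase reagent is then added. Light output is recorded following an 8-min room-temperature incubation.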
* hit, by the source's call; u = inconclusive; x = not tested or not shown; [ ] = another dose, or the depositor's remark. Unless noted, calls follow the shape of the dose curve; as a rule, active = well fitted inhibition curve with a large enough effect (not every such curve was filed as active); inconclusive = small, poorly fitted or top-dose-only effect, or another doubt; inactive = no such curve, though single readings can be large or run the other way. Unless noted, % is scaled to controls: 0 for no effect and ±100 for the full control effect.

SMILES | HPGD inh | PNC assembly inh | IMPase cell inh | LMNA splice mod | ALDH1A1 inh | KinaseGlo FLuc
CC(C)(C)NC(=O)CN(Cc1cccs1)C(=O)c1csnn1 | 0% | 5 | -5[1.84 µM] | -8% | 3% | 2%
O=C(CCc1nc2ccccc2[nH]1)NC1CCCCC1 | -12% | 58 | -4 | -4% | -4% | 2%
O=C(CN1C(=O)C2CC=CCC2C1=O)Nc1ccc(S(=O)(=O)NC2=NCCCCC2)cc1 (centres undefined) | -10% | u | -16 | 7% | -9% | -3%
CCOC(=O)c1cccc(NC(=O)C2Cc3ccccc3N2C(=O)c2ccccc2)c1 (centres undefined) | x | x | x | 20%[46 µM] | x | x
N#C/C(=C\c1c(N2CCCCC2)nc2ccccn2c1=O)C(=O)NCc1ccco1 | -27% | -15 | x | 0% | 28µM* | -5%
O=C(O)[C@@H]1CCN(Cc2oc(CO)cc(=O)c2O)C1 | -8% | x | x | x | 1%[13.5 µM] | -5%[7.66 µM]
CCOc1cc(C=O)ccc1OCCSc1ccc(C)cc1 | 18µM* | 33 | 8 | -13% | u | 4%
COc1ccc(S(=O)(=O)Nc2nnc(C(C)(C)C)s2)cc1 | 10µM* | u | 3 | 6% | 10µM* | 14%
Cc1ccc(-n2ncc3c(N4CCN(CCO)CC4)ncnc32)cc1Cl | x | x | x | -15%[46 µM] | x | x
O=C(CONS(=O)(=O)c1ccc(Cl)cc1)NCCNc1ncc(C(F)(F)F)cc1Cl | x | x | x | -12%[46 µM] | 13µM* | 0%
CCCc1ccc(OCC(=O)Nc2sc3c(c2C(=O)OCC)CCC(C(C)(C)C)C3)cc1 (centres undefined) | x | x | 1 | x | x | x
COc1cccc(/C=N/NC(=S)Nc2cccc(C(=O)O)c2)c1 | x | x | x | x | 32µM* | -1%
CC1(C)Cc2c(sc3c2c(=O)n(Cc2ccccc2)c2nncn32)CO1 | -13% | 13 | 11 | 5% | 4% | 13%
NCC[C@H](O)C(=O)N[C@H]1C[C@@H](N)[C@@H](O[C@H]2O[C@@H](CN)[C@@H](O)[C@@H](O)[C@@H]2O)[C@@H](O)[C@@H]1O[C@H]1O[C@@H](CO)[C@@H](O)[C@@H](N)[C@@H]1O | 4% | x | 1[20.6 µM] | u | 8%[20.9 µM] | 1%[17.1 µM]
Oc1c(C=NCc2ccccc2)sc2ccccc12 | x | x | x | x | -4% | 1%
COc1ccc(O[C@H]2C=C[C@@H](c3ccccc3)O[C@H]2COC(=O)NCc2cccc3ccccc23)cc1 | x | x | x | x | 6%[13.5 µM] | x
Cc1cc(/C=N/NC(N)=S)c(C)n1-c1ccc(Br)cc1 | x | x | x | u | 16µM* | -1%
NNC(=O)c1ccc(N2CCCCCC2)c([N+](=O)[O-])c1 | x | x | x | 26%[46 µM] | 1.6µM* | 9%
Cc1cccc2cc(C(c3nnnn3CC3CCCO3)N3CCc4ccccc4C3)c(=O)[nH]c12 (centres undefined) | -24% | 22 | 6 | 1% | 13µM* | 2%
Cc1ccc(NC(=O)COC(=O)CCC(=O)c2ccc(Cl)cc2)cc1S(=O)(=O)N(C)C | x | u | 3 | -13% | -17% | x
O=C1Nc2ccccc2S/C1=C/NCc1ccccc1Cl | x | x | x | -15%[9.22 µM] | 4.5µM* | 1%
COc1ccc(C(=O)N2CCC(C(=O)Nc3ccccc3OC)CC2)cc1 | -4% | -85* | 4 | -3% | 0% | 4%
COc1ccccc1N1CCN(C(=O)c2oc3ccc(Br)cc3c2C)CC1 | -21% | -95* | x | -20% | 9% | -1%
COc1ccc(-c2nc3cc(C(C)C)ccc3o2)cc1NC(=O)COc1ccc(C)cc1C | x | x | 10 | x | x | x
CCN(CC)CCCCCOc1ccccc1OC | -8% | -17 | 0 | 5% | 0.028µM* | -5%
SMILES | HPGD inh | PNC assembly inh | IMPase cell inh | LMNA splice mod | ALDH1A1 inh | KinaseGlo FLuc
CC1=C[N+](=O)c2ccccc2[N+]1=O | -1% | x | x | x | 14%[13.5 µM] | -1%[7.66 µM]
CC(C)N1C(=O)S/C(=C/c2cccnc2)C1=O | 1% | -17 | -3 | 12% | 13µM* | -3%
CC(=O)OC1CC2C(C)(C)C(=O)CC[C@]2(C)C2CC[C@]3(C)C(=CC(=O)OC3c3ccoc3)[C@]12C (some centres undefined) | 1% | x | x | x | 5% | -4%
N/C(=N\OC(=O)c1ccc(Cl)c(Cl)c1)c1cccnc1 | -11% | 37 | 3 | -1% | 10% | -4%
CCOC(=O)CC1COCCN1Cc1cn(C)nc1-c1ccccc1F (centres undefined) | x | x | x | x | 10µM* | 1%
O=[N+]([O-])c1ccccc1OCCOCCOc1cccc2cccnc12 | -8% | -86* | x | u | u | -1%
COc1ccc(/C=C/C(=O)Nc2ccccc2C(=O)O)cc1 | x | x | x | x | -10% | -15%
CCN1CCN(CCCNC(=O)c2csc3c2CCCCC3)CC1 | -7% | 122 | -1 | 2% | -1% | -4%
C[C@@H](C(=O)Nc1ccc2ccccc2c1)[C@H]1C[C@]1(C)[C@H](NC(=O)OCc1ccccc1)c1ccccc1 | -23% | -9 | x | u | 13µM* | 5%
N#Cc1c(/N=C/c2ccc(Br)s2)sc2c1CCC2 | -11% | -100* | -1 | 0% | u | 0%
NNC(=O)CCSc1ccccc1 | -1% | x | x | x | 2%[13.5 µM] | -2%[7.66 µM]
Cc1cnc(C(=O)N2CCN(S(=O)(=O)c3ccc4ccccc4c3)CC2)cn1 | -17% | u | 23 | 0% | 13µM* | 3%
O=C(COc1ccc(S(=O)(=O)N2CCCC2)cc1Cl)NCc1ccc2c(c1)OCO2 | -16% | -107* | 21 | -13% | 5µM* | 3%
CCCc1cc(=O)[nH]c(SCc2ccc(Cl)cc2)n1 | 16µM* | 32 | -6 | 21% | 1% | -1%
O=C(C1COc2ccccc2O1)N1CCN(c2ccccc2Cl)CC1 (centres undefined) | x | x | x | u | -5% | -3%
O=[N+]([O-])c1cc([N+](=O)[O-])c(N2CCCCCC2)cc1NCCO | -10% | 96 | -9 | 20% | 2.2µM* | 1%
O=C(O)c1ccccc1NS(=O)(=O)c1ccccc1F | -12% | x | x | x | 2% | -3%
N#C/C(=C\c1c(N2CCC(C(N)=O)CC2)nc2ccccn2c1=O)S(=O)(=O)c1ccccc1 | -24% | -7 | 0 | 0% | u | -1%
CCOC(=O)c1ccc(NC(=O)CN2C(=O)CSC2=O)cc1 | -14% | -90* | -1 | 2% | u | 2%
Cc1ccc(C(=O)CSc2nnc3ccc4ccccc4n23)cc1 | x | x | x | 6%[46 µM] | x | x
Cc1cccc(NC(=O)C2CCCN(S(=O)(=O)c3c(C)[nH]c(=O)[nH]c3=O)C2)c1C (centres undefined) | x | x | 5 | x | x | x
COC(=O)CCCn1c(C)cc(C(=O)CCl)c1C | x | x | x | -11%[9.22 µM] | 0.5µM* | -1%

Screening data from PubChem BioAssay.
